# Bioassay records from PubChem BioAssay.
# A selection: hits, their analogues and other compounds. The true share with any hit is near 3.4%.
# MITF inh = human MITF inhibition, primary screen. O75030. AlphaScreen MITF homodimerization, bead proximity signal. inhibition, % at 2.6 µM. 0.91% of 650,000 active; in the data active = inhibition above about 50%;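 note: 0% = vehicle wells with protein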
# TEAD-YAP block = TEAD-YAP interaction inhibition | inhibition, % at 9.12 µM | 1.4% of 640,000 active | HEK-TIYL cells, TEAD-Gal4/YAP UAS-luciferase luminescence; in the data active = inhibition above about 32%;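 note: 0% = median of test compound wells and 100% = reference inhibitor wells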
# GPR151 ag = activates the human receptor GPR151. PathHunter beta-arrestin GPR151 cells, luminescence. AID 1508602. activation, % at 11.2 µM. 1% of 650,000 active; in the data active = activation above about 4.9%;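 note: 0% = median of compound wells and 100% = cells with positive control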
# Target sequence (Q8TDV0 whole entry, looked up): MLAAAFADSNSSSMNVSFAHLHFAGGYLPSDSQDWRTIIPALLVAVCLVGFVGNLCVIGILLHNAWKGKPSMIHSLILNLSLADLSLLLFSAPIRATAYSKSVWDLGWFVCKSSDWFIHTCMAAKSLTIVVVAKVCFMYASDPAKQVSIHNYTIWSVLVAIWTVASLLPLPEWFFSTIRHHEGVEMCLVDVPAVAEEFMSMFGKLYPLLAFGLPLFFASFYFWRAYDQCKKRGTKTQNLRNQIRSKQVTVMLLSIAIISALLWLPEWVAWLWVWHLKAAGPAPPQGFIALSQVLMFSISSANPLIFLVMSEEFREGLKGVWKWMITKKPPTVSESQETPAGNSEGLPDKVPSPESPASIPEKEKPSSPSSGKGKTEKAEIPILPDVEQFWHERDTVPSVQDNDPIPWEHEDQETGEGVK
# FBW7 act = activators of human E3 ligase FBW7. AlphaScreen FBW7–phospho-cyclin E peptide binding, activator screen. normalized activity (activation), % at 26.1 µM. Q969H0. 0.13% of 650,000 active; in the data active = normalized activity above about 1.9%;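 note: purified mutant Fbw7 with reduced substrate affinity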
# MITF inh conf = human MITF inhibition, confirmation; 16% of 4,700 active; shares compounds with MITF inh; inhibition, % at 2.6 µM; AlphaScreen MITF homodimerization, biotin/His-MITF beads;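 active = inhibition above a cutoff derived from the DMSO control wells, cut at about 28% in these data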;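 note: 0% = MITF dimer wells with DMSO only; inhibitors lower the bead chemiluminescence by keeping MITF from dimerizing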
# AlphaScreen DR = AlphaScreen optical interference, dose response counter-screen; 6% of 480 active; IC50, µM; AlphaScreen optical interference counterscreen, cell-free; AID 1259373; shares compounds with MITF inh; call rule not given here
# AS interf ctr = counter-screen: compounds optically interfering with AlphaScreen. AID 1259376. LysRS AlphaScreen counterscreen, signal interference, triplicate. inhibition, % at 2.6 µM. 7.6% of 4,700 active. shares compounds with MITF inh;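 active = inhibition above a cutoff derived from the DMSO control wells, cut at about 30% in these data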
# An asterisk follows results filed as active; . = not tested or not shown.
SMILES,MITF inh,TEAD-YAP block,GPR151 ag,FBW7 act,MITF inh conf,AS interf ctr,others
Cc1cnc(Nc2ccncn2)nc1NCCc1ccc(O)cc1,19.9,5.1,0.5,0.0,.,.,
CCc1cnc(Nc2cccc3ncc(-c4cccc(NS(C)(=O)=O)c4)cc23)nc1,12.1,-8.3,3.1,-0.2,.,.,
NC(=O)c1ccccc1OCC(=O)Nc1cccc(C(F)(F)F)c1,-1.4,-69.5,-0.1,-0.2,.,.,
C=CCNCCOCCOc1ccc(Cl)cc1C(C)(C)C,69.2*,-1.9,0.3,-0.1,2.2,6.3,
Cc1cc(C)cc(NC(=O)c2cnn3ccccc23)c1,14.4,-42.5,-0.4,0.1,.,.,
CCOc1cc(CN2CCC(C(=O)NCC3CCCO3)CC2)ccc1O (stereo not given),58.3*,0.1,0.8,0.0,1.2,-2.3,
CC1=C(N2CCCCC2)C(=O)CC(C)(C)C1,4.3,7.8,-0.5,-0.1,.,.,
COC(=O)c1ccc(C2N=C(c3ccc(Cl)cc3)CC(c3ccccc3O)N2)cc1 (stereo not given),-15.0,-8.0,2.6,0.0,.,.,
N#CC1=C(N)C(C#N)(C#N)C(c2ccc(O)cc2)C2CCCC=C12 (stereo not given),-10.2,11.0,0.3,0.0,.,.,
COc1cc(OC)nc(N2CCN(C(=S)Nc3cccc(Cl)c3)CC2)n1,8.7,7.8,-0.5,0.1,.,.,
CCCCC[C@H](O)/C=C/[C@H]1C(=O)C[C@H](O)[C@@H]1C/C=C\CCCCC(=O)NCCCCCNC(=O)CCCC[C@@H]1SC[C@@H]2NC(=O)N[C@@H]21,123.6*,.,-0.8,.,123.0*,100.6*,
O=C(CNCCN1CCOCC1)Nc1ccc(OC(F)(F)F)cc1,60.0*,-0.1,-0.9,0.7,-1.6,-9.7,
Cc1[nH]n(-c2ncc(C(=O)O)c(=O)[nH]2)c(=O)c1Cc1ccccc1,82.6*,0.0,0.5,-0.2,63.5*,94.7*,
O=C(c1cccnc1)N1CCN(Cc2ccc(Br)cc2)CC1,69.5*,6.5,3.2,-0.5,-4.9,-4.4,
NC(=O)CSc1nnc(-c2cccnc2)n1-c1cccc(C(F)(F)F)c1,4.6,10.2,-1.5,-0.1,.,.,
CCOc1ccc(NC(=O)CSc2nnc(-c3ccncc3)n2CCCN(C)C)cc1,53.3*,3.3,-0.8,-0.1,9.3,8.5,
CCOC(=O)c1ccc(-n2c(=S)sc3c(=O)n(-c4ccccc4)c(SCC#N)nc32)cc1,0.3,-6.4,0.0,0.0,.,.,
C=CCc1cc(OC)ccc1OCCN1CC(C)OC(C)C1 (stereo not given),63.9*,-0.6,0.0,-0.4,19.9,36.5*,
COC(F)(C(=O)Oc1cc([N+](=O)[O-])cc2cccnc12)C(F)(F)F (stereo not given),95.4*,42.8*,0.4,-0.8,98.9*,100.6*,
COc1ccc(-c2ccc(S(=O)(=O)N3CCOCC3)cc2)cc1,10.7,-0.8,-0.4,0.0,.,.,
OC(CNCCN1CCOCC1)COC1CCCc2ccccc21 (stereo not given),72.8*,7.2,0.3,-0.1,13.3,15.1,
COc1ccccc1-n1c(=O)[nH]c2c(C(N)=O)nc(-c3cccc(F)c3)nc21,6.5,-0.9,0.6,0.2,.,.,
CC(=O)Nc1ccc(Nc2cc(C)nc(Nc3ccc4ncccc4c3)n2)cc1,9.6,26.6,0.8,0.1,.,.,
O=C(O)c1cccc(NS(=O)(=O)c2cccc(C(=O)Nc3ccccc3)c2)c1,51.2*,4.1,1.2,0.0,12.1,-1.4,
O=C(/C=C/c1ccccc1)NCc1ccc(Cl)cc1,52.0*,-2.3,0.1,0.2,3.9,-1.9,
SMILES,MITF inh,TEAD-YAP block,GPR151 ag,FBW7 act,MITF inh conf,AS interf ctr,others
COc1cccc2cc(-c3csc(NC(C)=O)n3)c(=O)oc12,-0.7,-9.1,1.5,0.0,.,.,
COc1cc2nc(Nc3ccccn3)nc(Nc3ccc(Oc4ccccc4)cc3)c2cc1OC,-6.2,-6.0,-1.8,-0.2,.,.,
Cc1ccc(C2CC(=O)NC3=C2C(=O)CCC3)cc1[N+](=O)[O-] (stereo not given),5.3,-7.0,0.4,-0.3,.,.,
CC(=O)NC1=NC(=O)/C(=C\c2ccc(Br)o2)S1,77.0*,-7.9,0.3,-0.1,66.9*,11.7,AlphaScreen DR=>6.48
CCc1ccccc1NC(=O)CSc1nc2ccsc2c(=O)n1-c1ccccc1,22.7,3.2,-2.4,0.6,.,.,
COc1ccc(NC(=O)CN(C)C(C)C(=O)N2CCCCC2)cc1 (stereo not given),65.7*,-0.3,2.0,-0.2,-3.0,12.1,
COc1cc2nc(CN(C)Cc3nccs3)nc(N)c2cc1OC,72.6*,4.7,0.8,-0.3,47.7*,100.2*,
Cc1ccccc1OCC(=O)N/N=C/c1ccc(Cl)c([N+](=O)[O-])c1,-0.2,-5.9,0.2,0.2,.,.,
CC(O)C(=O)N/N=C/C=C/c1ccc([N+](=O)[O-])o1 (stereo not given),55.1*,-0.4,3.0,-0.7,70.6*,1.5,AlphaScreen DR=>7.17
C=CCc1cc(C)ccc1OCCOCCNCCN(C)C,51.4*,-4.0,-0.1,-0.1,7.2,19.8,
O=C(c1ccc2c(=O)n(-c3ccccc3)c(=S)[nH]c2c1)N1CCOCC1,-2.0,-5.2,-1.0,-0.1,.,.,
COc1ccc(OC)c(CN2CCN(Cc3ccccc3C(F)(F)F)CC2)c1,71.3*,-1.4,-1.0,-0.2,8.5,-4.9,
C=CCc1cc(C)ccc1OCCCN1CC(C)OC(C)C1 (stereo not given),53.4*,-15.0,-0.7,0.3,2.1,-1.0,
N#CCCn1cc(CNCc2ccccc2)c(-c2ccccc2)n1,53.8*,4.4,1.6,-0.1,14.1,13.5,
O=C(COc1ccccc1)Nc1ccc(S(=O)(=O)N2CC3CC(C2)c2cccc(=O)n2C3)cc1 (stereo not given),-3.8,-3.8,-0.6,0.3,.,.,
Clc1cccc(CN2CCN(Cc3ccco3)CC2)c1,71.7*,-6.7,2.0,0.1,5.5,7.8,
OCCN1CCN(Cc2ccc(Br)s2)CC1,59.2*,0.9,-0.5,0.0,-2.1,4.6,
O=C(O)Cc1ccc(N=Cc2cccc([N+](=O)[O-])c2O)cc1,94.2*,1.8,-0.4,0.2,-6.9,-5.6,
CC(=O)N1CCN(S(=O)(=O)c2ccc(S(=O)(=O)N3CCC(C)CC3)cc2)CC1,15.5,-1.8,-0.7,0.0,.,.,
C=CCOc1cccc(C(=O)NCc2ccccc2Cl)c1,-7.1,-2.1,0.5,0.1,.,.,
O=C(COc1ccccc1)Nc1nnc(SCC(=O)NC2CCCC2)s1,12.4,-1.0,-0.3,0.3,.,.,
CC(C)(C)NC(=O)CN(Cc1ccc(F)cc1)C(=O)CCC(=O)Nc1ccccn1,18.3,-4.1,-1.4,0.0,.,.,
Cc1ccccc1CN1CCN(C(=O)CCC2CCCC2)CC1,53.3*,10.5,0.2,0.2,-8.0,-1.3,
O=C(Nc1ccc(Cl)cc1F)C1CC(=O)N(c2ccc(F)cc2)C1 (stereo not given),14.1,7.9,-0.3,0.3,.,.,
CCN(CC)CCNc1nc(-c2cccs2)c(CC(=O)O)s1,78.8*,5.0,0.9,0.1,-9.2,5.0,
O=C1OC(c2ccc(F)cc2)=N/C1=C\c1cccc([N+](=O)[O-])c1,14.2,8.3,0.0,0.0,.,.,
COc1ccc(Cc2nnc(N/N=C/c3c(CO)cnc(C)c3O)[nH]c2=O)cc1OC,111.5*,4.1,-0.2,-0.7,107.3*,99.9*,
Cc1cc(C(=O)N2CCOCC2)nn1CC(=O)N1CCN(c2cccc(Cl)c2)CC1,-4.0,12.8,4.5,-0.1,.,.,
O=C(c1ccc(N2CCC(NCCc3ccco3)CC2)cc1)N1CCOCC1,10.5,-3.6,1.0,0.2,.,.,
